The values that follow come from ChEMBL document CHEMBL3988442, “University of Dundee, Small-Polar-MMV Screening Library” (2021).

Common to all, as to design: scale not given: direction of the effect not stated beside the values
Assay [1] deals with Protein translocase subunit SecA (Escherichia coli (strain K12)) (UniProt P10408). The experiment in a line: Assay to Identify E. coli SecA ATPase Inhibitors. In kind it is functional. To be noted: 30 µM.
Assay [2] addresses T1, Ubiquitin-activating enzyme e1, putative (Leishmania donovani (strain BPK282A1)) (UniProt E9BSI1).
T1 sequence (whole entry): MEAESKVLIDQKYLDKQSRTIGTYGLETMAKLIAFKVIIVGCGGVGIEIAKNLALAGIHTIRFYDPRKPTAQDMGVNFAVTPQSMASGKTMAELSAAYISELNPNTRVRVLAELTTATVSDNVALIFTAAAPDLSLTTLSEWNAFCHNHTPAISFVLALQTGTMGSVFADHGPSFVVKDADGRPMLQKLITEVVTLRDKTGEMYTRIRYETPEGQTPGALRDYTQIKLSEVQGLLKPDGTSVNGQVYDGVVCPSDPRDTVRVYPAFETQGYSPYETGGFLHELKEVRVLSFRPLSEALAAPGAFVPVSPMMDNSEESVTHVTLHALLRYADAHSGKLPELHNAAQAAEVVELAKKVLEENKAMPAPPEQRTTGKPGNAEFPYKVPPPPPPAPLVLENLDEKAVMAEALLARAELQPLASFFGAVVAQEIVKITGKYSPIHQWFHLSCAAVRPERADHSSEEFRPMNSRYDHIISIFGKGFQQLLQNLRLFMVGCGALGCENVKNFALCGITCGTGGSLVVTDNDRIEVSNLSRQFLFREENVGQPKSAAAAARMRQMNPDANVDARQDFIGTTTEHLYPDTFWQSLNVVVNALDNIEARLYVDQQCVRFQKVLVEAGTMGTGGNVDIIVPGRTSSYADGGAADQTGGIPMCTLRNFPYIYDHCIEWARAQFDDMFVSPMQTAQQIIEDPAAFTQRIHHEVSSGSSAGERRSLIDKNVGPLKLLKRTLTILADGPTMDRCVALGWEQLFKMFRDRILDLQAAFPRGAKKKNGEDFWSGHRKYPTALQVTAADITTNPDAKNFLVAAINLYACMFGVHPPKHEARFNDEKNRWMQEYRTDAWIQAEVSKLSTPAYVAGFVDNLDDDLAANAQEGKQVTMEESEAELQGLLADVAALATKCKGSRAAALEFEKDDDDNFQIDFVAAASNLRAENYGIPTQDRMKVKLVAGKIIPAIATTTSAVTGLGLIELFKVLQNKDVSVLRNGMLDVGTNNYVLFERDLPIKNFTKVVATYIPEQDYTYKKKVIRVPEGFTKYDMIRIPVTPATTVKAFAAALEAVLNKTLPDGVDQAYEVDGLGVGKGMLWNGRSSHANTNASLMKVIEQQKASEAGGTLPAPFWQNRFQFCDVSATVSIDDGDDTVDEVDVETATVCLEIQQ
The experiment in a line: Leishmania donovani Ubiquitin Activating Enzyme (LdE1). Type of assay: functional. To be noted: 30 µM.

In assay [3] the target is AMP-activated protein kinase, AMPK (Homo sapiens) (UniProt P54646+O43741+P54619+Q9UGJ0+Q9Y478+Q13131+Q9UGI9). The experiment in a line: AMP-dependent Kinase enzyme assay. An in vitro enzyme assay that detects ADP turnover that is directly proportional to AMPK activity. This uses naive AMPK that is activated during the assay with MK-8722. In kind it is functional. Conditions: 30 µM.

The target in assay [4] is Sialic acid-binding Ig-like lectin 9 (Homo sapiens) (UniProt Q9Y336). The experiment in a line: Hs-Siglec9 ALPHAscreen SOP 20170721. Conditions: 10 µM. On the technique in general: Bead proximity is the source of the signal in Alpha formats.
Sequence of Sialic acid-binding Ig-like lectin 9 (Homo sapiens) (Q9Y336 whole entry): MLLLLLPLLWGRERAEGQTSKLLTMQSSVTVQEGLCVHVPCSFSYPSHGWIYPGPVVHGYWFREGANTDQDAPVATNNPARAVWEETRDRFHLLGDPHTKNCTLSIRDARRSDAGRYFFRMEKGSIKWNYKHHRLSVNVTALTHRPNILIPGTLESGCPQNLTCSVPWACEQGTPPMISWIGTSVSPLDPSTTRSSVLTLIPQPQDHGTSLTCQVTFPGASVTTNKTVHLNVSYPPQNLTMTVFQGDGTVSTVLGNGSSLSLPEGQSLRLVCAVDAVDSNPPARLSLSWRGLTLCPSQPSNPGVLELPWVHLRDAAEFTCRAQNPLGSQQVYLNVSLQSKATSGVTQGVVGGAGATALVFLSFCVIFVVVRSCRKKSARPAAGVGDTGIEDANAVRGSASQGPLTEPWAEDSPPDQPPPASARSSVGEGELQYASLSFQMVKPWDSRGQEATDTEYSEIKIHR
For another assay, the system named is Trypanosoma cruzi. As to the kind of experiment: Trypanosoma cruzi phosphomannomutase and mannose-1-phosphate guanylyltransferase assay. Type of assay: functional. Conditions: 10 µM.
For assay [5], the target named is T2, Arginase-2, mitochondrial (Homo sapiens) (UniProt P78540).
T2 sequence (whole entry): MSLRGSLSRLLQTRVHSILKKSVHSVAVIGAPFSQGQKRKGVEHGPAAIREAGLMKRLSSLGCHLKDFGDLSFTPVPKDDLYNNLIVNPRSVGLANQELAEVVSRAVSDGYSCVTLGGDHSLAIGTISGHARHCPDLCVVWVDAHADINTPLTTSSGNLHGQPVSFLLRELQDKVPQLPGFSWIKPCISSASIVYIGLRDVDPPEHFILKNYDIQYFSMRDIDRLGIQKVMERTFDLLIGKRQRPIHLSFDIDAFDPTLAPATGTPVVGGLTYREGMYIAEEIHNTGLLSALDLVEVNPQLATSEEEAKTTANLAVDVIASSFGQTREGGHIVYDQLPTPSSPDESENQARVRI
As to the kind of experiment: in vitro enzyme assay to detect the production of urea directly proportional to the activity of Arginase II. Further: in the data most compounds retested in dose-response had high values. Type of assay: functional. To be noted: 33.3 µM.

Assay [6] has as its target T3, Proteasome subunit beta (Trypanosoma cruzi) (UniProt O96673).
T3 sequence (whole entry): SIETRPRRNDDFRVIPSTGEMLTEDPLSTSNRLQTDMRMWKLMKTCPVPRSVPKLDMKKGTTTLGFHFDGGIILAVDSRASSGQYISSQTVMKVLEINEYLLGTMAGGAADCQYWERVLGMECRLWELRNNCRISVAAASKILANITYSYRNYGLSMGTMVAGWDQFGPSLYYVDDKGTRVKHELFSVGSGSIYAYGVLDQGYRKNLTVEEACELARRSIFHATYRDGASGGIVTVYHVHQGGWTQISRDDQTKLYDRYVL
As to the kind of experiment: Trypanosoma cruzi proteasome chymotrypsin-like activity (TcProtChymo) assay. Further: in the data most compounds retested in dose-response had high values. Conditions: 9.37 µM. Type of assay: functional.

The species entered for a further assay is Homo sapiens. The experiment in a line: To identify inhibition of the IFN signalling (Jak-Stat) pathway via expression of an eGFP reporter gene under the control of an IFN-stimulated response element (ISRE) containing MxA promoter. Type of assay: functional. To be noted: 30 µM. In general terms: Reporter assays use an easily measured gene product as a stand-in for the process of interest.

The target of assay [7] is T4, Tyrosyl-tRNA synthetase, putative (Trypanosoma cruzi (strain CL Brener)) (UniProt Q4DSP6).
T4 sequence (whole entry): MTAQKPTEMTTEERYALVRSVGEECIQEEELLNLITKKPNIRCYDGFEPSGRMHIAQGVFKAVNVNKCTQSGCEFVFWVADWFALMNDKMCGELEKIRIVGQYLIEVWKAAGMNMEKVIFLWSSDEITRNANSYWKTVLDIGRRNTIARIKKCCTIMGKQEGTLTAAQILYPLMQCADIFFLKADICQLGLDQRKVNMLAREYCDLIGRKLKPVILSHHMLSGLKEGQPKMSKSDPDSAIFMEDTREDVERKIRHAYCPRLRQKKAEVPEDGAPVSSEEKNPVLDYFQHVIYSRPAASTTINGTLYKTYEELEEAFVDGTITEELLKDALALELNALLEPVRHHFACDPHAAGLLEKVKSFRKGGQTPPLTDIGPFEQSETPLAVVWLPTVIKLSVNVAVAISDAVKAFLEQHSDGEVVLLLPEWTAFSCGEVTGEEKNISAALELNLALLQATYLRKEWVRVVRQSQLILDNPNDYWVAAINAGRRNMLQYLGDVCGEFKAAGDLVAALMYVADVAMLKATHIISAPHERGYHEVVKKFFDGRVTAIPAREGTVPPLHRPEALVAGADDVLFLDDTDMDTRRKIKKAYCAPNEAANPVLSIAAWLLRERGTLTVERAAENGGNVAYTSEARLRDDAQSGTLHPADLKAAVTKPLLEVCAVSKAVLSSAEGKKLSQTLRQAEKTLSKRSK
The experiment in a line: Trypanosoma cruzi tyrosyl tRNA synthetase (TcYRS) _High Tyrosine SOP. Further: in the data most compounds retested in dose-response had high values. Type of assay: functional. Conditions: 30 µM.

Assay [8] deals with T4, Tyrosyl-tRNA synthetase, putative (Trypanosoma cruzi (strain CL Brener)). As to the kind of experiment: Trypanosoma cruzi tyrosyl tRNA synthetase (TcYRS) SOP. Type of assay: functional. Conditions: 30 µM.
In assay [9] the target is Chromo domain-containing protein 1 (Saccharomyces cerevisiae (strain ATCC 204508 / S288c) (Baker's yeast)) (UniProt P32657). The experiment in a line: ScCHD-1 Enzyme Inhibition Assay. Further: in the data most compounds retested in dose-response had high values. In kind it is functional. To be noted: 30 µM.
Sequence of Chromo domain-containing protein 1 (Saccharomyces cerevisiae (strain ATCC 204508 / S288c) (Baker's yeast)) (P32657 whole entry, the tested form may be a part): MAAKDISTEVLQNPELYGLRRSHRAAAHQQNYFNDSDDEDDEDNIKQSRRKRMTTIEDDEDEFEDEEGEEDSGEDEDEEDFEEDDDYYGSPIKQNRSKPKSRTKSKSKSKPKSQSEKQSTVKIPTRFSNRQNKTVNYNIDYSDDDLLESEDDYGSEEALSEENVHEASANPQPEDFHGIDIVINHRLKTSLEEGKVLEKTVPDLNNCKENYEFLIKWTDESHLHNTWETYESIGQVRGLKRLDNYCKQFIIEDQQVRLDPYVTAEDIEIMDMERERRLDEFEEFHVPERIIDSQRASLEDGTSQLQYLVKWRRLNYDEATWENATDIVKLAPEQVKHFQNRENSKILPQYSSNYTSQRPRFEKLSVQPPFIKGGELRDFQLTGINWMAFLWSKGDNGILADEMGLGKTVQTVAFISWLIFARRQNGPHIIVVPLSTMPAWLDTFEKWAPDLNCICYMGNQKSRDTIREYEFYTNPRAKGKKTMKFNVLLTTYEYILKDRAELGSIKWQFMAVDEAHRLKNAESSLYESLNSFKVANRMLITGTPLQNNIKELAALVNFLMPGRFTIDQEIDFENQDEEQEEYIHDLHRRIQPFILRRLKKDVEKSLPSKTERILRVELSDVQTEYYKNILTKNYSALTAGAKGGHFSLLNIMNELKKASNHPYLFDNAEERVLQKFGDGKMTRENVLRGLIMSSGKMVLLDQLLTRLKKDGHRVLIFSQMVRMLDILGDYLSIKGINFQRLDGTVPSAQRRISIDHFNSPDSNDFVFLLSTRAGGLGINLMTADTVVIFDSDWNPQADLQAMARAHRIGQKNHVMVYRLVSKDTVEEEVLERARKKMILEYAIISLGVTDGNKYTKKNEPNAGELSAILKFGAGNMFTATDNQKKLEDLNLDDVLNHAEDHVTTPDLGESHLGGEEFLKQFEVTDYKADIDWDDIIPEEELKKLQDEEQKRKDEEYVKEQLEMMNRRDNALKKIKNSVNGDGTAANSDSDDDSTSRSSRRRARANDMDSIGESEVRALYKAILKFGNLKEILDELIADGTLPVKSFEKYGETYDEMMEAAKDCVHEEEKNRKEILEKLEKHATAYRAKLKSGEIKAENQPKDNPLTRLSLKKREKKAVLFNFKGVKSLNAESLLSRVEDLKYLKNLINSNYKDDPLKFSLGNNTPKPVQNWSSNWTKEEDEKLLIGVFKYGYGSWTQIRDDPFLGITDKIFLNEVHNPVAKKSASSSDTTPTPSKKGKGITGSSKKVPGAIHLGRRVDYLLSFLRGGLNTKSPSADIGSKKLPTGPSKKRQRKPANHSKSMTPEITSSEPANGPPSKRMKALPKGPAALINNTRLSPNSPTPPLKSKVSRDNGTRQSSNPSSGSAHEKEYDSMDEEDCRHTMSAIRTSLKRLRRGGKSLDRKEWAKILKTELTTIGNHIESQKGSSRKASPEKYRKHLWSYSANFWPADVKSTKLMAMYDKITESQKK

For some of these results: Results with a measured potency or affinity are listed apart.

Sequence of Protein translocase subunit SecA (Escherichia coli (strain K12)) (P10408 whole entry): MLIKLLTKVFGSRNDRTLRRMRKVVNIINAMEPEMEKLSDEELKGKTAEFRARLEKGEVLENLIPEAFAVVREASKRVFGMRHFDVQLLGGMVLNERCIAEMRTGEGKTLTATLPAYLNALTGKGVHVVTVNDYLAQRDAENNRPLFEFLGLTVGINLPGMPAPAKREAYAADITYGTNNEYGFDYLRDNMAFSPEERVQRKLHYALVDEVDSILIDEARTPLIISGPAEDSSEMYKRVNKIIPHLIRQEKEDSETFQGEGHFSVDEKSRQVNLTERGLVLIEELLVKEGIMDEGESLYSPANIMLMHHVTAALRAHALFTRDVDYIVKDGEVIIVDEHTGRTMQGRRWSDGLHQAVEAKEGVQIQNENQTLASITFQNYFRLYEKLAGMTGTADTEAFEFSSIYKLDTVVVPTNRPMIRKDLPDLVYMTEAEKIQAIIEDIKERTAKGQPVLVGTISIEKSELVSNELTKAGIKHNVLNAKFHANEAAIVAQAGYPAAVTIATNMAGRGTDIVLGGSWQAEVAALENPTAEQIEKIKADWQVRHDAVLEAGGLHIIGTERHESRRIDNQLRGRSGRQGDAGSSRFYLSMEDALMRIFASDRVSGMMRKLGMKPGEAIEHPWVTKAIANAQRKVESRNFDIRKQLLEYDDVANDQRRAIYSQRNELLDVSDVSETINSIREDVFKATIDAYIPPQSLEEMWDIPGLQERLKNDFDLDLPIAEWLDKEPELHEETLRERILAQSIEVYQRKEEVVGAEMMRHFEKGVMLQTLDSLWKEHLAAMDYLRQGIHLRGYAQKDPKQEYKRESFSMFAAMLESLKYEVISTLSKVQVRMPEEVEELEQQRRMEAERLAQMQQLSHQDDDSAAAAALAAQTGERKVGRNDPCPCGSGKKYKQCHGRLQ

Regarding `CCCNC(=O)CCC(=O)Nc1ccc(-n2cncn2)c(F)c1`, the Percent Effect in assay [1] was -7%; in assay [2] it was 2.63%; in assay [3], -2.96%; in assay [4] it was 4.31%; in the assay on Trypanosoma cruzi it was -6.2%; in assay [5], -2.68%. For the same compound, the Percent Effect in assay [6] is -0.501%; in the assay filed under Homo sapiens it was 29.1%; in assay [7], -0.49%; in [8], 0%; in assay [9], -1.12%.
Regarding `COCCc1noc(CN2CCc3nn(C(C)C)c(=O)cc3C2)n1`, the Percent Effect in [1] is -3.44%; in assay [2] it was 18.4%; in assay [3] it was -7.36%; in [4], -6.23%; with Trypanosoma cruzi it was -4.58%; in [5], 0.719%. Also, the Percent Effect in [6] is 6.18%; in the assay listed under Homo sapiens, 6.48%; in [7], 5.42%; in assay [8], 11.1%; in [9] it was -11.2%.
As for `Cc1nc(C)n(C2CCCN(C(=O)c3sccc3C3CC3)C2)n1` (stereo unspecified), the Percent Effect is -1.6% in assay [1]; 2.53% in assay [2]; -0.568% in [3]; -3.81% in [4]; -5% in the assay with Trypanosoma cruzi; 1.9% in [5]. Besides, the Percent Effect in assay [6] was 0.409%; in the assay listed under Homo sapiens, 22.4%; in [7], -2.46%; in [8], -8.86%; in [9] it was -7.52%.
For `CCOC(=O)CCC(=O)N1CCC(Oc2ccc(C(F)(F)F)cn2)CC1`, the Percent Effect was -1.66% in assay [1]; 7.79% in assay [2]; 4.3% in assay [3]; 13.1% in assay [4]; -6.41% in the assay with Trypanosoma cruzi; -1.94% in assay [5]. Moreover, the Percent Effect was 14.1% in [6]; 20.3% in the assay listed under Homo sapiens; 3.17% in assay [7]; 11.5% in assay [8]; -5.92% in assay [9].
For `CCOc1ccccc1-c1noc(CN2CC(n3cccn3)C2)n1`, the Percent Effect in [1] is -1.57%; in [2] it was 2.6%; in [3] it was 2.37%; in assay [4], -3.32%; in the assay on Trypanosoma cruzi, 8.13%; in assay [5], -3.16%. The Percent Effect in assay [6] is 2.99%; in the assay filed under Homo sapiens it was 4.34%; in assay [7], 0.952%; in assay [8] it was 7.06%; in [9] it was -6.41%.
`c1ccc(CN2CC[C@@H]3O[C@H](COCc4ccncc4)CC[C@@H]32)nc1`: the Percent Effect is -0.0418% in assay [1]; 10.7% in assay [2]; -4.7% in assay [3]; -5.18% in assay [4]; -8.46% in the assay on Trypanosoma cruzi; 5.83% in assay [5]. In addition, the Percent Effect in assay [6] was 9.07%; in the assay listed under Homo sapiens it was -4.23%; in [7], 4.25%; in assay [8], 8.97%; in [9] it was -2.83%.
Turning to `O=C(c1cnccn1)N1CCN2C[C@H](OCc3ccccn3)C[C@H]2C1`, the Percent Effect in [1] was -0.668%; in [2], 0%; in assay [3], 2.67%; in assay [4] it was 7.25%; in the assay on Trypanosoma cruzi, -3.09%; in assay [5], 0.538%. Further, the Percent Effect is 13% in assay [6]; -9.74% in the assay filed under Homo sapiens; 1.04% in assay [7]; -2.5% in assay [8]; 3.56% in [9].
As for `Cc1cc(C(=O)N2CCC(c3nccn3Cc3ccncc3)CC2)no1`, the Percent Effect in [1] was -4.98%; in assay [2] it was 8.22%; in [3], 5.77%; in [4], -7.08%; with Trypanosoma cruzi it was -0.979%; in assay [5], 5.46%. Besides, the Percent Effect in [6] was 12.6%; in the assay filed under Homo sapiens, 7.62%; in [7], 8.6%; in [8], 15%; in assay [9] it was -1.03%.
Take `CC(C)(C)C(=O)NCCC(=O)NC(C)(C)c1ccc2c(c1)OCCO2`: the Percent Effect in [1] is -1.46%; in [2], -5.48%; in assay [3], 12.2%; in assay [4], -1.99%; with Trypanosoma cruzi, -0.783%; in [5], 5%. Also, the Percent Effect in [6] was 4.44%; in the assay listed under Homo sapiens, -3.61%; in [7], 2.15%; in assay [8] it was 5%; in assay [9] it was 1.77%.
For the compound `CCNc1cc2c(nn1)CCN(C(=O)c1ccc3cc[nH]c3c1)C2`, the Percent Effect in assay [1] is -5.7%; in [2] it was 5.26%; in assay [3], 1.7%; in assay [4], 1.43%; with Trypanosoma cruzi, 6.96%; in assay [5] it was -2.3%. Further, the Percent Effect in assay [6] is 1.34%; in the assay filed under Homo sapiens, -2.63%; in [7], 8.33%; in assay [8] it was 19.5%; in [9], -7.29%.
Turning to `N#Cc1cccnc1NCCNC(=O)N1CCCC(C(F)(F)F)C1` (stereo unspecified), the Percent Effect was -0.35% in assay [1]; 10.8% in assay [2]; -2.73% in assay [3]; 11.1% in assay [4]; 4.83% in the assay with Trypanosoma cruzi; 13.3% in assay [5]. Also, the Percent Effect in [6] was 19%; in the assay filed under Homo sapiens, 23.4%; in assay [7] it was 4.76%; in assay [8], 19.5%; in assay [9] it was -4.05%.
